Rab9 prom act: activates the Rab9 promoter | Huh7 Rab9 promoter-luciferase reporter, luminescence, 24 h | Potency, µM (titrated, usually from 9.22 µM), most hits filed as activators | 320,000 tested, 2.8% active | AID 485297; further: nearly all actives have a fitted effect of over 60% in size
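Luminescence read-out: Huh7 cells stably expressing Rab9-luciferase, treated 24 h with compound at 37 °C, then lysed with luciferase reagent for 10 min at ambient before reading.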
SMN2 splice up: enhancers of SMN2 splice variant expression | 210,000 tested, 2.8% active | AID 1458 | Potency, µM (highest dose often 46.1 µM), actives largely listed as activators | HEK293 SMN2-luciferase splicing reporter, luminescence, 30-36 h; further: nearly all actives have a fitted effect of over 55% in size
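HEK293 cells carry an SMN2 […]–luciferase reporter in which exon 7 inclusion puts luciferase in frame. Cells were plated 10-12 h before compound addition, then incubated 30-36 h at 37C. ONE-Glo luminescence was read; sodium butyrate at 4.5 mM final served as control.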
Luc counter: blocks Kinase-Glo luciferase, a counter-screen artifact. AID 1379. 200,000 tested, 0.28% active. Q27757. Potency, µM (series often up to 38.3 µM), usual class: inhibitors. Kinase-Glo luciferase, ATP luminescence, 8 min; further: nearly all actives have a fitted effect of over 60% in size
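Kinase-Glo luciferase light output from ATP and luciferin was measured with 10 uM ATP, within the enzyme's linear range. Buffer: 50 mM imidazole pH 7.2, 50 mM KCl, 7 mM MgCl2, 0.01% Tween 20, 0.05% BSA; luminescence read after 8 min at ambient temperature.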
NPC1 promoter act: NPC1 promoter activation; Huh7 NPC1 promoter luciferase reporter, 24 h; Potency, µM (highest dose often 9.22 µM), usual class: activators; 320,000 tested, 2.4% active; AID 485313; further: nearly all actives have a fitted effect of over 60% in size
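Quantitative HTS used a cell-based reporter: Huh7 cells stably bearing the NPC1 promoter upstream of luciferase were treated with compounds for 24 h, and promoter activation was read as luminescence.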
FLuc modulator: inhibits or activates purified firefly luciferase, miR-21 counter-screen | AID 588342 | 360,000 tested, 6.9% active | purified FLuc, Km substrates, luminescence inhibition | Potency, µM (highest dose often 57.5 µM), hits mostly inhibitors | P08659; further: nearly all actives have a fitted effect of over 55% in size
Target sequence (P08659 whole entry, looked up): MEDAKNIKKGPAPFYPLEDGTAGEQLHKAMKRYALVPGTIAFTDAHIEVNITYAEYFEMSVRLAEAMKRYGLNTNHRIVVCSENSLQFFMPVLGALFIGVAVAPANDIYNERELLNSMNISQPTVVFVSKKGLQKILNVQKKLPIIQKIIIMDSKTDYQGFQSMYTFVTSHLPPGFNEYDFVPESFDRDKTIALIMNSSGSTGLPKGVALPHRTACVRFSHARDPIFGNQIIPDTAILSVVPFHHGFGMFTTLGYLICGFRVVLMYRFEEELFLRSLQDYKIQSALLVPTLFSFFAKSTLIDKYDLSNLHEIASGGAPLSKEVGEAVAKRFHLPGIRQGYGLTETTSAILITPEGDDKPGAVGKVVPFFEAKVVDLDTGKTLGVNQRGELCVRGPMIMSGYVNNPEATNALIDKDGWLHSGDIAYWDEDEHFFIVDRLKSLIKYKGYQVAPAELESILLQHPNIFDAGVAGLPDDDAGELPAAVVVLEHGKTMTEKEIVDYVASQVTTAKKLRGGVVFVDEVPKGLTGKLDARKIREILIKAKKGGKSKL
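Purified P. pyralis luciferase, 10 nM final, with Km-level 10 uM D-luciferin and 10 uM ATP in 50 mM Tris acetate pH 7.5, 10 mM Mg acetate, 0.01% Tween-20, 0.05% BSA; 6-point qHTS titration about 60 µM downward; luminescence read.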
ELG1 genotoxic: inducers of genotoxicity in HEK293T ELG1-luciferase cells; Potency, µM (titrated, usually from 46 µM), usual class: activators; HEK293T ELG1-luciferase reporter, luminescence, 16 h; AID 504466; 330,000 tested, 1.3% active; further: nearly all actives have a fitted effect of over 60% in size
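Reporter readout depends on ELG1 protein level, which increases with genetic stress. After 16 hr compound exposure at 37 °C, luciferase activity was quantified using ONE-Glo.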
A number is an active result; . = inactive; ? = inconclusive; / = no result given; [ ] = another dose, or the depositor's remark. Compounds with a hit are over-represented: about 7.5% of the library has one in this group of screens. The call rests on the fitted dose curve; in most records, active means well fitted curve in the direction sought with a large enough effect; inconclusive means small, poorly fitted or top-dose-only effect, or another doubt; inactive means no such curve, though single readings can be large; an effect the other way counts as inactive or inconclusive.

SMILES	Rab9 prom act	SMN2 splice up	Luc counter	NPC1 promoter act	FLuc modulator	ELG1 genotoxic
O=C(COC(=O)C1CCC1)c1c[nH]c2ccccc12	.	/	/	.	10.7µM	.
Nc1ccc(-c2nc3ccc([N+](=O)[O-])cc3[nH]2)cc1	1.41µM	3.55µM	.	2.24µM	3.38µM	3.66µM
CC(=O)Nc1ccccc1C(=O)C(=O)Nc1ccc(F)c(Cl)c1	3.2µM	/	/	4µM	.	?
CCOc1cc(/C=N/Nc2nc(N3CCCC3)nc(N3CCCC3)n2)ccc1O	.	.	.	.	.	.
CCCC(=O)Nc1ccc(C(=O)COC(=O)C2CC2C)cc1 (stereo not drawn)	1.4µM	/	/	2µM	1.7µM	.
Cc1ccc(Nc2ccc(NCc3ccccc3)nn2)cc1C	.	?	.	.	16.9µM	?
COc1ccc(-c2nn(-c3ccccc3)cc2C(=O)Nc2ccc(C(=O)O)cc2)cc1OC	.	/	/	.	4.3µM	.
CN(C)Cc1c(O)ccc2c1O/C(=C\C=C\c1ccccc1)C2=O	.	/	/	.	13µM	.
CCc1ccc(OCC(=O)Nc2ccc(S(=O)(=O)Nc3onc(C)c3C)cc2)cc1	/	.	/	/	12µM	/
COc1cc(NC(=O)COc2ccc(-n3ccnc3)cc2)cc(OC)c1	.	.	.	.	.	.
CC1CCCC(C)N1CCCNC(=O)c1ccc2nc(N3CCCCC3)sc2c1 (stereo not drawn)	?	/	/	3.2µM	.	.
O=C(O)C(Cc1ccccc1)N1C(=O)/C(=C/C=C/c2ccco2)SC1=S (stereo not drawn)	.	/	/	.	?	.
Cc1[nH]c2ccccc2c1C(=O)COC(=O)C1CCC1	.	/	/	.	15.1µM	.
CC(=O)c1c(C)[nH]c(C(=O)Nc2nc(C)cs2)c1C	0.11µM	1.6µM	.	1µM	0.6µM	0.52µM
Cc1ccc(-c2nc(S(=O)(=O)c3ccc(C)cc3)c(N(C)C)o2)cc1	.	/	/	?	.	.
O=C(NC1=NC2CCCCC2N1)c1ccccc1 (stereo not drawn)	0.316µM	.	?	0.398µM	1.51µM	0.581µM
CCC(=O)Nc1cc2nn(-c3ccc(OC)cc3)nc2cc1C	?	.	.	0.1µM	0.3µM	0.41µM
CC(=O)c1cc(-c2ccc(F)cc2)n(CC(=O)NC2CCC(C)CC2)c1C (stereo not drawn)	/	/	/	/	.	/
COc1ccc(NC(=O)c2nc3ccccc3s2)cc1	1.6µM	?	8.9µM	3.5µM	1.1µM	1.3µM
COCCNC(=O)c1ccc2c(c1)NC(=O)C(CS(=O)(=O)Cc1ccc(F)cc1Cl)N2 (stereo not drawn)	/	/	/	/	.	/
Cc1nnc2c3cnn(-c4ccc(Cl)cc4)c3ncn12	?	.	.	?	?	21µM
COc1cc(C)ccc1OCc1cc(C(=O)N2CCC(c3ccc(F)cc3)C2)no1 (stereo not drawn)	2.2µM	/	/	2.2µM	7.6µM	?
CCCCN(C)C(=O)CCC(=O)Nc1ccc2nc(N3CCOCC3)cc(C)c2c1	?	20µM	.	?	?	.
CC(C)/C=C1\CCc2c([nH]c3ccccc23)C1=O	?	/	.	.	?	.
COC(=O)c1cc(NC(=O)Nc2ccc3snnc3c2)cc(C(=O)OC)c1	/	.	/	/	.	/
SMILES	Rab9 prom act	SMN2 splice up	Luc counter	NPC1 promoter act	FLuc modulator	ELG1 genotoxic
COc1ccc(-c2nnc(SCC(=O)N3CCOCC3)o2)cc1	4.5µM	14µM	.	?	21µM	21µM
Cn1nnnc1SCCNCc1ccc(OCc2ccc(Cl)cc2)cc1	/	.	/	/	?	/
COC(OC)c1ccnc(-c2ccc(OC(C)=O)cc2)n1	.	?	.	.	?	.
O=C(CSc1nc2ccccc2nc1Cc1ccccc1)N1CCCc2ccccc21	/	/	/	/	.	/
O=C(/C=C/c1ccc(O)cc1)c1ccc(NC2=C(N3CCCCC3)C(=O)c3ccccc3C2=O)cc1	.	.	.	.	7.6µM	.
O=C(c1ccco1)N1CCN(C(=O)c2cn(-c3ccccc3)nc2-c2ccc(F)cc2)CC1	.	/	/	.	4.8µM	.
CCC(=O)c1ccc(OCC(=O)Nc2ccc3c(c2)OCCO3)cc1	/	/	/	/	/	.
c1ccc(Cc2cc(-c3ccccc3)on2)cc1	?	?	.	.	12µM	?
COc1cc(NC(=O)c2cc3nc(-c4ccccc4)cc(-c4ccccc4)n3n2)c(OC)cc1Cl	/	.	/	/	.	/
Cc1cccc(NC(=O)CSc2nnc(-c3ccccc3C)o2)c1	4µM	13µM	.	?	.	?
COc1ccc(N2Cc3cccc(C(=O)Nc4ccc(C)c(C)c4)c3C2=O)cc1	/	.	/	/	.	/
Cc1ccc(-n2c(SCc3ccccc3C)nc3[nH]ncc3c2=O)cc1C	/	/	/	/	.	/
CC(=O)OC1CC[C@@]2(C)C(CC[C@@]3(C)C2CC=C2C4CC(C)(C)CC[C@]4(C(=O)O)CC[C@@]23C)C1(C)C (stereo partly drawn)	/	.	.	/	/	/
CC(NC(=O)c1ccccc1NS(=O)(=O)c1ccc(CCC(=O)O)cc1)c1ccccc1 (stereo not drawn)	.	/	/	.	.	.
CN(C)c1ccc(C#Cc2ccc3cc(CCO)oc(=O)c3c2)cc1	?	/	/	3.98µM	1.35µM	.
N#CC(C(=O)Nc1ccccc1)=C1Nc2ccccc2N1	.	.	.	.	21µM	.
CC1=NN(c2cccc(C(=O)O)c2)C(=O)/C1=C\C=C/c1ccccc1	.	.	.	.	2.4µM	.
N#Cc1ccccc1Cn1c(=O)n(Cc2ccc(C(=O)NC3CCN(Cc4ccccc4)CC3)cc2)c(=O)c2ccccc21	/	.	/	/	.	/
CCOC(=O)c1csc(-c2sccc2Br)n1	3.2µM	/	/	2.5µM	1.9µM	5.2µM
CCN(Cc1ccccc1)c1ccc(N=Nc2nn(C)c(C)c2[N+](=O)[O-])cc1	.	?	.	.	15µM	.
O=C(c1ccc(O)cc1)c1ccc(O)cc1O	.	/	/	.	.	.
Cc1ccc(-c2nnc(-c3ccc4ccccc4c3)o2)cc1	/	?	.[7.66 µM]	/	/	/
CCCN1C(=O)C(=O)N(CC(=O)c2cc(C)n(C3CC3)c2C)C1=O	1.41µM	/	/	2.82µM	?	?
CCc1nnc(NC(=O)C=C(C)C)s1	?	10µM	.	?	?	?
COc1ccc(N(C)S(=O)(=O)c2cccc(C(=O)Nc3nc(C)c(C(C)=O)s3)c2)cc1	.	/	/	.	.	.
O=C(Nc1cccc(F)c1)N1CCC2(CCNCC2)CC1	/	.	.	/	/	/
CC(=O)N1CCN(C(=S)Nc2ccc(SC(F)F)cc2)CC1	.	?	.	.	.	.
O=C1C(O)=C(O)C(=O)C(O)=C1O	/	.	.	/	/	/

Bioassay records deposited in PubChem BioAssay by National Center for Advancing Translational Sciences (NCATS).
